Reference: PubChem BioAssay (NCATS)
Active and inactive are the calls of the source. Calls follow the shape of the dose curve; as a rule, active = well fitted curve in the direction sought with a large enough effect; inconclusive = small, poorly fitted or top-dose-only effect, or another doubt; inactive = no such curve, though single readings can be large or run the other way.

biological target: Alpha-galactosidase (Coffea arabica) (UniProt Q42656); assay: Counterscreen for Glucocerebrosidase Inhibitors: qHTS Assay for Coffee Bean alpha-Galactosidase at pH 4.5 (AID 957); details: purified coffee bean alpha-galactosidase, fluorogenic substrate; series mostly up to 76.9 µM; activity change, negative = inhibition: at the top concentration;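 also: plate controls were enzyme alone for no effect and no enzyme for full effect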
Sequence (Q42656 whole entry, looked up): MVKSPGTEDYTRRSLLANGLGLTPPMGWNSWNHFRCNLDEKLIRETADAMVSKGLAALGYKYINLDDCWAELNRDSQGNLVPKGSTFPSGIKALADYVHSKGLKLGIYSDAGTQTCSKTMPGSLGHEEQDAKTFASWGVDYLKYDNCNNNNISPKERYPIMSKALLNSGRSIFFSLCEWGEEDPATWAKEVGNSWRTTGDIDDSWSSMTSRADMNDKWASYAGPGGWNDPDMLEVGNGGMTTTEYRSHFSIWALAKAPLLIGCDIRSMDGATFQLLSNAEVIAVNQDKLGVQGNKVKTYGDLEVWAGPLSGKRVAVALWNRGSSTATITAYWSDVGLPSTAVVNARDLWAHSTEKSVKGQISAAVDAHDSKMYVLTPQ
Procedure, shortened: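 Fluorogenic read-out: 4-methylumbelliferone at Ex 365/Em 440 nm after NaOH/glycine stop (pH 10). Enzyme 2 nM, 4-MU-alpha-galactoside 80 uM, citrate buffer pH 4.5, 20 min RT; normalized to no-enzyme and enzyme controls.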

Compound | activity change, negative = inhibition | outcome
CN/C(=C\[N+](=O)[O-])NCCSCc1ccc(CN(C)C)o1 | 3.34% (inactive) | –
CC(C)NCC(O)COc1cccc2[nH]ccc12 (centres undefined) | -1.1% (inactive) | –
Cc1cnc(C(=O)NCCc2ccc(S(=O)(=O)NC(=O)NC3CCCCC3)cc2)cn1 | 0.815% (inactive) | –
CCOC(=O)c1ncn2c1CN(C)C(=O)c1cc(F)ccc1-2 | -0.426% (inactive) | –
CCN(CC)CCNC(=O)c1cc(Cl)c(N)cc1OC | -2.61% (inactive) | –
NC[C@H](O)c1ccc(O)c(O)c1 | – | inactive
CCN(CC)C(=S)SSC(=S)N(CC)CC | -4.34% (inactive) | –
Cc1cn([C@H]2C=C[C@@H](CO)O2)c(=O)[nH]c1=O | -0.871% (inactive) | –
CC(C)[N+](C)(CCOC(=O)C1c2ccccc2Oc2ccccc21)C(C)C | -0.902% (inactive) | –
CN1CCN(CCCN2c3ccccc3Sc3ccc(Cl)cc32)CC1 | -0.79% (inactive) | –
NC12CC3CC(CC(C3)C1)C2 | 2.81% (inactive) | –
Nc1nnc(-c2cccc(Cl)c2Cl)c(N)n1 | 3.28% (inactive) | –
CCCCc1oc2ccccc2c1C(=O)c1cc(I)c(OCCN(CC)CC)c(I)c1 | -7.33% (inactive) | –
CCC1(c2ccccc2)C(=O)NCNC1=O | -1.05% (inactive) | –
OCCN1CCN(CCCN2c3ccccc3Sc3ccc(Cl)cc32)CC1 | 0.188% (inactive) | –
CN(C)CC/C=C1\c2ccccc2COc2ccccc21 | -3.23% (inactive) | –
O=NN(CCCl)C(=O)NCCCl | 1.71% (inactive) | –

Compound | activity change, negative = inhibition | outcome
N[C@@H]1CONC1=O | – | inactive
CC(C)(C)NC(=O)[C@H]1CC[C@H]2[C@@H]3CC[C@H]4NC(=O)C=C[C@]4(C)[C@H]3CC[C@]12C | -1.81% (inactive) | –
Cn1cnc([N+](=O)[O-])c1Sc1ncnc2nc[nH]c12 | -1.13% (inactive) | –
CC(C)OC(=O)C(C)(C)Oc1ccc(C(=O)c2ccc(Cl)cc2)cc1 | -5.71% (inactive) | –
CCCN(CCC)CCc1cccc2c1CC(=O)N2 | -2.89% (inactive) | –
COc1ccc(Cl)cc1C(=O)NCCc1ccc(S(=O)(=O)NC(=O)NC2CCCCC2)cc1 | 1.42% (inactive) | –
CN(C)C(=O)C(CCN1CCC(O)(c2ccc(Cl)cc2)CC1)(c1ccccc1)c1ccccc1 | -5.5% (inactive) | –
CCN(CC)CCOC(=O)C1(C2CCCCC2)CCCCC1 | -7.38% (inactive) | –
NNCCc1ccccc1 | -1.66% (inactive) | –
COC(=O)Nc1nc2ccc(C(=O)c3cccs3)cc2[nH]1 | -3.94% (inactive) | –
CN1CCN(CCCN2c3ccccc3Sc3ccc(C(F)(F)F)cc32)CC1 | -2.19% (inactive) | –
CCCNC(=O)NS(=O)(=O)c1ccc(Cl)cc1 | 1.06% (inactive) | –
O=c1[nH]cc(F)c(=O)[nH]1 | 0.37% (inactive) | –
COC(=O)[C@H]1[C@H]2C[C@@H]3c4[nH]c5cc(OC)ccc5c4CCN3C[C@H]2C[C@@H](OC(=O)c2cc(OC)c(OC)c(OC)c2)[C@@H]1OC | -8.74% (inactive) | –
CN1CCN(C2=Nc3ccccc3Oc3ccc(Cl)cc32)CC1 | 0.313% (inactive) | –
O=c1n(CCCN2CCN(c3cccc(Cl)c3)CC2)nc2ccccn12 | 4.05% (inactive) | –
Clc1ccc2c(c1)C(N1CCNCC1)=Nc1ccccc1O2 | -0.545% (inactive) | –
